Reference: PubChem BioAssay
Some of the results follow. The source made the active and inactive calls.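 The calls were made as follows, unless noted: active = GFP response above 150% of the DMSO level; inconclusive = fewer than 70 events counted for a yeast strain; inactive = the rest.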

Key:
[1] = hit retest on RPL19A-GFP reporter strain – cell-based, S. cerevisiae, flow cytometry, cherry picks, mother/daughter gates, confirmation (AID 2270;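 active = GFP response below 50% of the DMSO control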); conditions: 3 h, at 10 µM, stronger effect = lower value, 100 = same GFP as DMSO wells
[2] = yeast TOR pathway reporter LAP4-GFP change – cell-based, cherry picks, flow cytometry, mother/daughter gates, confirmation (AID 2271;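 active = GFP response above 150% of the DMSO control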;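 also: ratio of sample to DMSO plate mean so 100% equals DMSO level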); conditions: S. cerevisiae LAP4-GFP strain, 3 h, at 10 µM, stronger effect = higher value, 100 means same as DMSO control
[3] = TOR pathway reporter MEP2-GFP, retest of hits – S. cerevisiae, flow cytometry GFP, cherry picks, confirmation (AID 2272;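 active = GFP response above 150% of the DMSO control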;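 also: ratio of well signal to plate DMSO mean so 100% equals DMSO level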); conditions: S. cerevisiae MEP2-GFP strain, 3 h, at 10 µM, stronger effect = higher value
[4] = yeast AGP1-GFP fluorescence change, single-dose – cell-based, flow cytometry, S. cerevisiae, cherry picks, confirmation (AID 2273);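 also: median GFP channel fluorescence over the whole cell population gate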; conditions: S. cerevisiae AGP1-GFP strain, 3 h, at 10 µM
[5] = TOR pathway CIT2 reporter hit retest – S. cerevisiae, GFP fusion, cherry picks, mother/daughter gates, confirmation (AID 2274); conditions: S. cerevisiae CIT2-GFP strain, flow cytometry, 3 h, at 10 µM, stronger effect = higher value
[6] = green-channel fluorescence artefact in S. cerevisiae – s288c strain, artefact control for yeast TOR pathway GFP screen, dose response (AID 2757;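 active = fluorescence span over the dose series, or activity score, above about 33, limit read from the data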;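 also: thousands of bead-calibrated equivalent soluble fluorophore molecules from median cell fluorescence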); conditions: 520 nm autofluorescence, flow cytometry, 3 h, at 33 µM, stronger effect = higher value, zero means same as solvent-only cells
[7] = measured here: daughter cell gate
[8] = measured here: mother cell gate
[9] = measured here: daughter cell gate response
[10] = measured here: mother cell gate response

SMILES | GFP response vs DMSO [1] | GFP response vs DMSO [1, 7] | GFP response vs DMSO [1, 8] | GFP response relative to DMSO [2] | GFP response vs DMSO [3] | GFP response, % of DMSO [4] | GFP response, % of DMSO [5] | GFP response, % of DMSO [5, 7] | GFP response, % of DMSO [5, 8] | GFP response relative to DMSO [2, 9] | GFP response relative to DMSO [2, 10] | fluorescence change (kMESF span) [6]
Cc1cc(NCCOCCO)n2ncc(-c3ccc(Cl)cc3)c2n1 | 94.3% (inactive) | 93.1% | 89.1% | 100% (inactive) | 106% (inactive) | 105% (inactive) | 102% (inactive) | 102% | 96.8% |  |  | 
Cc1ccc(N2C(=O)C3C4C=CC(CNC(=S)Nc5cccc(Cl)c5)(O4)C3C2=O)cc1 (stereo not given) | 101% (inactive) |  |  | 97% (inactive) | 101% (inactive) | 98.4% (inactive) | 97.3% (inactive) | 99.2% | 89.5% | 99.1% | 97.3% | 
COc1ccccc1C1C2=C(CC(C)(C)CC2=O)N(CC(=O)O)C2=C1C(=O)CC(C)(C)C2 | 102% (inactive) | 93% | 94% | 105% (inactive) | 133% (inactive) | 98.9% (inactive) | 117% (inactive) | 118% | 107% |  |  | 
CCCc1[nH]nc2c1C(c1ccc(OC(=O)N3CCOCC3)c(OC)c1)C(C#N)=C(N)O2 (stereo not given) | 100% (inactive) | 101% | 95.4% | 102% (inactive) | 100% (inactive) | 97.8% (inactive) | 97.8% (inactive) | 89.9% | 97.7% |  |  | 
O=C(O)CCC(=O)OCC1CCCCC1 | 96.7% (inactive) | 97.6% | 95.6% | 104% (inactive) | 103% (inactive) | 99.3% (inactive) | 98.6% (inactive) | 95.8% | 94.9% |  |  | 
Cc1ccccc1NC(=O)COC(=O)c1cc(=O)c2ccccc2o1 | 99.7% (inactive) |  | 104% | 98.7% (inactive) | 97.8% (inactive) | 95.4% (inactive) | 104% (inactive) |  |  | 98.7% | 86% | 
O=C(Nc1nc(-c2ccccc2)cs1)c1cccnc1 | 101% (inactive) | 102% | 101% | 103% (inactive) | 98.3% (inactive) | 91% (inactive) | 98.3% (inactive) |  |  |  |  | 
COc1ccccc1-c1noc(-c2cccnc2)n1 | 95.3% (inactive) | 93% | 95.4% | 97.7% (inactive) | 108% (inactive) | 96.6% (inactive) | 95.8% (inactive) | 88.7% | 82.6% |  |  | 
CCc1nnc(NC(=O)c2nc(S(=O)(=O)Cc3ccccc3)ncc2Cl)s1 | 94.9% (inactive) | 95.9% | 91.4% | 98.9% (inactive) | 103% (inactive) | 97.3% (inactive) | 101% (inactive) | 103% | 97.1% |  |  | 
Cc1ccc(-c2nn(C(C)(C)C)c3ncnc(N)c23)cc1 | 46.7% (active) | 43.7% | 46.7% | 175% (active) | 116% (inactive) | 95.7% (inactive) | 45.8% (inactive) | 62.1% | 43.5% |  |  | -0.9 (inactive)
CC1=C/C(=N\OS(=O)(=O)c2ccccc2)C(C)=CC1=O | 79.2% (inactive) |  | 66.3% | 262% (active) | 118% (inactive) | 108% (inactive) | 98.8% (inactive) | 117% | 88.2% | 136% | 243% | 
Nc1ccc(-c2c3ccc(=O)cc-3oc3cc(O)ccc23)cc1C(=O)O | 103% (inactive) | 96.4% | 104% | 150% (active) | 248% (active) | 107% (inactive) | 140% (inactive) |  |  |  |  | 
CCOC(=O)c1cc(-c2ccc(/C=C3/C(=O)NC(=O)C(C#N)=C3C)o2)ccc1Cl | 67.6% (inactive) |  | 55.4% | 240% (active) | 160% (inactive) | 104% (inactive) | 118% (inactive) | 103% | 101% | 141% | 231% | 
O=C(Nc1c(-c2ccccc2)nc2c(Br)cc(Br)cn12)c1ccco1 | 94.5% (inactive) | 94.7% | 92.1% | 92.9% (inactive) | 103% (inactive) | 98.8% (inactive) | 100% (inactive) | 85.2% | 90.4% |  |  | 
Cc1cccn2c(=O)c3cc(C(=O)NCCc4ccccc4)c(=N)n(CCCn4ccnc4)c3nc12 | 95.8% (inactive) | 94.7% | 95% | 96.5% (inactive) | 103% (inactive) | 98.6% (inactive) | 100% (inactive) | 99.3% | 97.1% |  | 92.3% | 
Cc1c(/C=N/Nc2ccc(C(=O)O)cc2)c2ccccc2n1C | 96.2% (inactive) | 91.3% | 95.8% | 105% (inactive) | 103% (inactive) | 95.5% (inactive) | 91.7% (inactive) | 81.6% | 82.6% |  |  | 
CCc1ccc(C2CC(c3ccco3)=NN2S(C)(=O)=O)cc1 (stereo not given) | 108% (inactive) | 108% | 101% | 131% (inactive) | 180% (active) | 108% (inactive) | 188% (active) |  |  |  |  | 
